Results: PubChem BioAssay AID2216 (Broad Institute, 2009)
Screen size: about 300,000 compounds; about 3,300 (1.1%) were called active. Not shown: some 6% with an inconclusive outcome.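 How the source made its calls: active means more than half of the replicate wells show a fall in the fluorescence ratio signal beyond about 16% (limit read from the data, passing the limit was not always enough); inconclusive means exactly half of the replicate wells pass the set limit; inactive means fewer than half of replicates pass the limit.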 The full list was thinned out, with actives kept by preference.

What follows are molecules tested on Ran GTPase (GTP-bound) - importin-beta complex (assay: disruptors of Ran-importin-beta complex formation – biochemical, FRET, CFP-Ran, YFP-importin-beta, homogeneous, primary screen (AID 2216;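 further: 0% = DMSO wells and 100% = Ran loaded with GDP instead of GTP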)). Conditions: cell-free CFP-Ran/YFP-importin-beta FRET ratio; active compounds read high; concentration not given here.
For `O=C(NCCOc1cccnc1)c1ccc(OC2CCN(Cc3ccccn3)CC2)cc1`, the inhibition was 0.854% (inactive). With `O=C(COc1ccccc1)Nc1cc2c3c(c1)CC(=O)N3CCC2` the inhibition was 0.812% (inactive). For `O=C(c1ccc(F)cc1)N1CCC(C(=O)N2CCN(S(=O)(=O)c3ccccc3Br)CC2)CC1`, the inhibition was 4.17% (inactive). With `O=C(CCl)NNc1nc(-c2ccccc2)c2cc(Cl)ccc2n1` the inhibition was -0.54% (inactive). With `COc1ccc(C2CC(c3cccs3)=NN2C(=O)CSc2nncs2)cc1OC` (centres undefined) the inhibition was -2.68% (inactive). For `CCCC(=O)Nc1ccc(C(=O)N/N=C/c2ccc[nH]2)cc1`, the inhibition was 2.49% (inactive). In the case of `Cc1cccc2cc(C#N)c(N3CCCC3)nc12`, the inhibition is reported as 39.6% (active). For `COC(=O)c1ccc(C(=O)OC)c(NC(=S)N2CCN(c3cc(Cl)ccc3C)CC2)c1`, the inhibition was 6.93% (inactive). In the case of `CCCN(CCC)CCNC(=O)c1cc2c(C)nc3ccccc3c2o1`, the inhibition is reported as 0.401% (inactive). For `COc1ccccc1C(=O)NC(=O)COC(=O)c1ccco1`, the inhibition was 1.31% (inactive). In the case of `CC(=O)Cc1nsc(NC(=O)c2ccc(Cl)cc2Cl)n1`, the inhibition is reported as 1.86% (inactive). For `O=C(NCCS(=O)(=O)NCc1ccc(Cl)cc1)c1ccccc1`, the inhibition was 5.39% (inactive). In the case of `COCCN1C2=C(COC(C)(C)C2)C(=S)NC1c1ccccc1` (centres undefined), the inhibition is reported as 18.1% (active). `Cc1ccc(NC(=O)CN2CCc3ccccc3C2)cc1` was tested, and the inhibition was -0.397% (inactive). For `N#C/C(=C/c1ccc(N2CCOCC2)o1)C(=O)N1CCOCC1`, the inhibition was 39.5% (active). For `C/C(=N\N)c1c(-c2ccccc2)c2cc(Br)ccc2[nH]c1=O`, the inhibition was 21.4% (active). With `Cc1cccn2c(=O)c(/C=C(\C#N)S(=O)(=O)c3ccc(Cl)cc3)c(N3CCC(C(N)=O)CC3)nc12` the inhibition was 16.6% (active). `CCOC(=O)c1ccc2c(c1)nc(C)n2CC` was tested, and the inhibition was -1.9% (inactive). For `CC(C)Nc1nnc(SC(C)C(=O)N(C)C2CCCCC2)s1` (centres undefined), the inhibition was 2.7% (inactive). For `CC(C)Cn1c(N)c(C(=O)NCc2cccs2)c2nc3ccccc3nc21`, the inhibition was 73.8% (active). In the case of `CCOC(=O)c1c(C)oc2ccc(OCC(=O)N(CC)CC)cc12`, the inhibition is reported as -3.75% (inactive). `COc1ccc2c(c1)CCc1cn3ncc(C#N)c3nc1-2` was tested, and the inhibition was 10.6% (inactive). For `Cc1cc(-c2nnc(SCC(=O)Nc3ccc(S(N)(=O)=O)cc3)n2N)n[nH]1`, the inhibition was 0.809% (inactive). With `CCN(CC)c1ccc2cc(C(=O)O)c(=O)oc2c1` the inhibition was 153% (active). `CCCNC(=O)c1c(N)n(-c2ccc(S(N)(=O)=O)cc2)c2nc3ccccc3nc12` was tested, and the inhibition was 12.3% (inactive). In the case of `O=C(CSc1nc(=O)n2ccccc2n1)Nc1ccc2c(c1)OCCO2`, the inhibition is reported as 0.244% (inactive). In the case of `CC(=O)NCC(=O)N1CCC(n2nccc2NC(=O)CCCc2ccccc2)CC1`, the inhibition is reported as -2.9% (inactive). With `COc1ccc(-n2nnnc2CNC(=O)c2ccc3ccccc3c2)cc1` the inhibition was 3.81% (inactive). For `COC(=O)C1=C(C)N(C)C(=S)NC1c1ccccc1` (centres undefined), the inhibition was 4.45% (inactive).
